PubChem BioAssay (NCI)
This is part of a sample that, as a whole, favours compounds with a hit. Of some 83,000 tested, about 20% had one in any assay.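 Cell lines were cultured in 96-well plates, exposed to a single compound concentration, and assessed for percent growth 48 hours later.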 Calls of active or inactive are those of the source.

tested on: NCI-H23 lung; assay: NCI-60 one-dose screen, 48 h (100 = growth as untreated, 0 = no growth, -100 = all killed); settings: 10 µM unless noted
Experimental: Growth inhibition of the NCI-H23 human Non-Small Cell Lung tumor cell line is measured as a screen for anti-cancer activity. Cells are grown in 96 well plates and exposed to the test compound for 48 hours. Compounds are tested at a single concentration, which is 10^-5 M for most compounds. The reported endpoint is percent growth (GI% or GIPRCNT), where numbers from 0 - 100% represent growth inhibition, and numbers from -100% - 0 represent cell death. For example, a value of 40 represents 60% growth inhibition. A value of 0 means no net growth occurred over the course of the experiment. A value of -40 indicates 40% of cells at the beginning of the experiment died by the end of the experiment. A value of -100 means all cells are dead at the end of the experiment.
NCI-60 Human Tumor Cell Lines Screen was performed using the standard one-dose NCI protocol, which is described in more detail at https://dtp.cancer.gov/discovery_development/nci-60/default.htm.
Compounds with GIPRCNT values below 10 were considered active. Activity score was based on GIPRCNT using the following formula: […]
Score is 0 for GIPRCNT values of 100 or above, 50 for GIPRCNT values of 0, and 100 for GIPRCNT values of -100.

| Compound | growth |
| --- | --- |
| Cc1cc(C)c(O)c(CNCCCCCCNCc2cc(C)cc(C)c2O)c1 | 56% (inactive) |
| COc1ccc(N(c2nc(-c3ccc([N+](=O)[O-])cc3)cs2)C(C)C)cc1 | 65% (inactive) |
| O=C(CSc1nc2ccc([N+](=O)[O-])cc2[nH]1)Nc1ccc(F)c(Cl)c1 | -7.69% (active) |
| C[C@@H]1C[C@H]2C(=O)O[C@@H](C)[C@H](NC(=O)[C@H](Cc3cc(F)cc(F)c3)NC(=O)Nc3ccc(Cl)cc3F)C(=O)N3C[C@H](O)C[C@H]3C(=O)N3CCN(C)C[C@H]3C(=O)N[C@@H](C)C(=O)N2C1 | 36.2% (inactive) |
| N#C/C(=C(/O)CCCO)c1nc2ccccc2c(=O)[nH]1 | 91.2% (inactive) |
| CC(C)(C)c1cc(C(=O)Nc2cc3ccccc3cc2C(=O)NCCN)cc(C(C)(C)C)c1 | -52.4% (active) |
| Clc1ccccc1/C=N\Nc1ccccn1 | 84.9% (inactive) |
| COc1cc(-c2cc(-c3ccc(Nc4ncnc5cc(Cl)ccc45)cc3)nc(N3CCCCC3)n2)cc(OC)c1OC | 102% (inactive) |
| Cc1nn(-c2ccccc2)c(N2CCOCC2)c1-c1nc2ccc([N+](=O)[O-])cc2[nH]1 | 107% (inactive) |
| CNC(=O)c1cc(Oc2cccc3nc(NC(=O)Nc4cc(C(F)(F)F)cc(C(F)(F)F)c4)ccc23)ccn1 | 50.8% (inactive) |
| COc1ccc(C2CC(c3ccc4ccccc4c3)=NN2c2nc(O)c(C3=c4cc(OC)ccc4=NC3=O)s2)cc1 (stereo not given) | -29.8% (active) |
| O=C(CSc1nccc(Nc2ccc(S(=O)(=O)Nc3ccccn3)cc2)n1)c1ccc(Cl)cc1 | 80.3% (inactive) |
| CCc1ccc(C2=C/C(=C/c3ccccc3)C(=O)N2CCc2ccc(S(N)(=O)=O)cc2)cc1 | 101% (inactive) |
| O=C1CN(Cc2ccc(C(=O)NO)cc2)C(=O)[C@@H](Cc2ccccc2)N1 | 100% (inactive) |
| Cc1cnc(N)nc1OCC(C)(C)CNC(=O)c1cccc(-c2ccc(S(=O)(=O)Nc3ccc4c(c3)N(C(=O)C3CC3)CCC4)cc2)c1 | 48.6% (inactive) |
| O=C(Nc1ccccc1)Nc1ccc(C(=O)/C=C/c2ccc(N3CCCC3)cc2)cc1 | 92.3% (inactive) |
| O=C(Nc1cc(F)cc2cccnc12)c1cnc(N2CCNCC2)cn1 | 83.4% (inactive) |
| Cn1cc(-c2nnc(-c3cn(C)c4ncccc34)s2)c2ccccc21 | 84.6% (inactive) |
| Nc1nnc(CSc2nnc3n(Cc4ccccc4)c(=O)c4c5c(sc4n23)CCCC5)s1 | 88.5% (inactive) |
| O=c1[nH]c(CN2CCN(c3cccc(Cl)c3)CC2)nc2cc(Cl)ccc12 | 84.9% (inactive) |

| Compound | growth |
| --- | --- |
| CCCCCCCCN(CCCCCCCC)CC(O)c1ccc(Cl)c(C)c1Cl (stereo not given) | 65% (inactive) |
| C=C(C)[C@@H]1CC[C@]2(COC(=O)c3ccccc3C(=O)O)CC[C@]3(C)[C@H](CC[C@@H]4[C@@]5(C)CC[C@H](OC(=O)c6ccccc6C(=O)O)C(C)(C)[C@@H]5CC[C@]43C)[C@@H]12 | 6.7% [100 µM] (active) |
| COc1cc(NN=C(c2ccc(O)cc2)c2ccc(O)cc2)c([N+](=O)[O-])cc1[N+](=O)[O-] | 5.6% (active) |
| CCN(CC)c1cc(N)c(Cc2c(N)cc(N(CC)CC)cc2Cl)c(Cl)c1 | 11.1% (inactive) |
| CC1(C)CC[C@]23CC[C@]4(C)[C@H](CC[C@@H]5[C@@]6(C)C/C(=C/c7cccnc7)C(=O)C(C)(C)[C@@H]6CC[C@]54C)[C@H]2[C@H]1OC3=O | 46.7% [100 µM] (inactive) |
| O=C(Nc1cccc(F)c1)c1cc(=O)[nH]c2cc(Br)ccc12 | 72.5% (inactive) |
| Cn1cc(-c2noc(C(=O)c3cn(C)c4ncccc34)n2)c2ccccc21 | 92.3% (inactive) |
| CC/C=C(\C)C(CCC)(CN=O)C(=O)OCC (stereo not given) | 99.7% (inactive) |
| COc1ccc2c(c1)C(C)Cc1c(Cl)nc(C)nc1N2C (stereo not given) | 25.8% (inactive) |
| O=C(Nc1cc(-c2cccnc2)nc(NCCCN2CCOCC2)n1)c1cc(Br)cc(C(F)(F)F)c1 | 80.9% (inactive) |
| CC(=O)CC(=O)SC1=NCCS1 | 108% (inactive) |
| CSc1nc(N)c(N=Nc2ccc(S(=O)(=O)Nc3nnc(C)s3)cc2)c(=O)[nH]1 | 107% (inactive) |
| COc1c(C(C)=O)c(OCCCCOc2c(C(C)=O)c(OC)c3ccoc3c2OC)c(OC)c2occc12 | 68.8% (inactive) |
| CCc1ccc(-c2ccc(COc3ccc(CC4SC(=O)NC4=O)cc3)cc2)cc1 (stereo not given) | 52.2% (inactive) |
| O=c1[nH]cnc2c1ccn2C1OC(CO)C(O)C1O (stereo not given) | 81.4% (inactive) |
| COc1ccc(/C=C(/C2=NCCN2)n2ccc3ccccc32)cc1 | 100% (inactive) |
| COc1ccc2nc3cc(Cl)ccc3c(Nc3ccc(O)cc3)c2c1 | 72.8% (inactive) |
| C#C[C@]1(O)CC[C@H]2[C@@H]3CC=C4c5nc(Nc6ncccn6)sc5CC[C@]4(C)[C@H]3CC[C@@]21C | 77.8% (inactive) |
| CC(C)CCSC1=CC(=O)c2ccccc2C1=O | 78% (inactive) |
| C=CCCCCCCCCC(=O)OC(C)C | 98.4% (inactive) |
